Reference: the supplement of paper PMC13380429

Tests used:
[1] = test system: Vero E6 infected with SARS-CoV-2; test: morphology score (similarity to uninfected cells); higher = more like uninfected cells; conditions: 24 h
[2] = test system: Vero E6 infected with SARS-CoV-2; test: SARS-CoV-2 infection rate relative to infected DMSO; higher = more infection, active = 60 or less; conditions: 24 h

SMILES | morphology score [1] | SARS-CoV-2 infection rate [2]
C=CC(=O)Nc1cccc(Oc2nc(Nc3ccc(N4CCN(C)CC4)cc3)nc3ccsc23)c1 [olmutinib] (0.833333 µM) | -0.0965 | 94.5% (inactive)
CN1C(=O)C(N2CCCCC2)S/C1=C\C(=O)O (centres undefined) [ozolinone] (10 µM) | 0.00951 | 108% (inactive)
COc1cc2nc(N3CCN(C(=O)c4ccco4)CC3)nc(N)c2cc1OC [prazosin] (10 µM) | -0.0585 | 107% (inactive)
CC[C@H](C)[C@H](N)C1=N[C@H](C(=O)N[C@@H](CC(C)C)C(=O)N[C@H](CCC(=O)O)C(=O)N[C@H](C(=O)N[C@H]2CCCCNC(=O)[C@H](CC(N)=O)NC(=O)[C@@H](CC(=O)O)NC(=O)[C@H](Cc3cnc[nH]3)NC(=O)[C@@H](Cc3ccccc3)NC(=O)[C@H]([C@@H](C)CC)NC(=O)[C@@H](CCCN)NC2=O)[C@@H](C)CC)CS1 [bacitracin] (10 µM) | -0.109 | 112% (inactive)
COc1ccc(CN(C(=O)[C@@H](N)Cc2c(C)cc(C(N)=O)cc2C)[C@@H](C)c2ncc(-c3ccccc3)[nH]2)cc1C(=O)O [eluxadoline] (10 µM) | 0.15 | 117% (inactive)
Cc1ccc(Sc2cncc3sc(C(N)=O)cc23)cc1 (10 µM) | -0.153 | 114% (inactive)
COc1cc2ncnc(Nc3ccc(Oc4ccccc4)cc3)c2cc1OC [SRC-kinase-inhibitor-I] (0.833333 µM) | 0.0162 | 110% (inactive)
Nc1nc(NC2CC2)cc(-c2cccc(Cl)c2Cl)n1 (10 µM) | 0.121 | 97% (inactive)
CCc1oc2ccccc2c1C(=O)c1cc(Br)c(O)c(Br)c1 [benzbromarone] (10 µM) | 0.145 | 85.5% (inactive)
CC(=O)NCCCOc1ccc(C(=O)N2CCC(N3C(=O)CCc4ccccc43)CC2)cc1 (10 µM) | 0.184 | 102% (inactive)
O=C(O)C(Cl)Cl [dichloroacetate] (10 µM) | 0.236 | 88.5% (inactive)
CN(C(=O)CN(CCO)CC(=O)N(C)C(C)(C)Cc1ccccc1)C(C)(C)Cc1ccccc1 [oxethazaine] (10 µM) | -0.169 | 102% (inactive)
CC(C)(C)NS(=O)(=O)c1cncc(-c2cc(F)c3nc(N)nn3c2)c1 (10 µM) | 0.0263 | 104% (inactive)
c1ccc(C2CC2)c(OCC2=NCCN2)c1 [cirazoline] (10 µM) | 0.0206 | 102% (inactive)
CC(=O)C1=C(O)[C@@H]2[C@H]3c4c[nH]c5cccc(c45)C[C@H]3C(C)(C)N2C1=O [cyclopiazonic-acid] (0.833333 µM) | 0.361 | 76.5% (inactive)
O=c1[nH]c(=O)n([C@H]2C[C@H](O)[C@@H](CO)O2)cc1/C=C/Br [brivudine] (10 µM) | 0.0102 | 108% (inactive)
N=C(N)c1ccc(/C=C/c2ccc(C(=N)N)cc2O)cc1 [hydroxystilbamidine] (10 µM) | 0.115 | 109% (inactive)
O=C1Nc2ccccc2C2(CCN(CCc3ccc(C(F)(F)F)cc3)CC2)O1 (10 µM) | -0.158 | 106% (inactive)
O=C(O)c1cc(O)c2ccc(Cl)cc2n1 [7-chlorokynurenic-acid] (10 µM) | 0.0315 | 110% (inactive)
O=C(Nc1ccc(Br)cc1)c1cc(Br)cc(Br)c1O [tribomsalan] (10 µM) | 0.043 | 106% (inactive)
COC(=O)C1=CO[C@@H](O)[C@@H]2C(CO)=CC[C@H]12 [genipin] (10 µM) | 0.291 | 112% (inactive)
CCCCCCCCCCC(CO)CCCCCCCC (centres undefined) [2-octyldodecan-1-ol] (10 µM) | 0.0425 | 110% (inactive)
C[C@@H](Oc1ccc(Cl)cc1)c1ccnc2ncnn12 (10 µM) | -0.0401 | 112% (inactive)
CCOC(=O)c1c(C)[nH]c2ccc3c(c12)CN1CCc2cc(OC)ccc2C1O3 (centres undefined) (10 µM) | 0.729 | 28.5% (active)
O[C@@H](Cc1ccncc1)C(Cl)(Cl)Cl (10 µM) | 0.21 | 83.5% (inactive)
Cc1cnc(Nc2ccc(N3CCN(C)CC3)cc2)nc1Nc1cccc(S(=O)(=O)NC(C)(C)C)c1 (0.833333 µM) | 0.106 | 122% (inactive)
COc1cc2nc(N3CCCN(C)CC3)nc(NC3CCN(Cc4ccccc4)CC3)c2cc1OC (0.833333 µM) | 0.456 | 73.5% (inactive)
